KCNQ2 pot – KCNQ2 (rat) channel potentiation | B-score at 10 µM | CHO-K1 KCNQ2, FluxOR thallium flux fluorescence; hits give high values | 310,000 compounds, 0.54% hits | O88943;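 active = fluorescence ratio B-score at least 3 SD of library B-scores, with initial fluorescence B-score within 3 of them, cut at about 5.3 in these data; same plate scores as AID 2156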;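 also: B-score of peak minus minimum over baseline fluorescence ratio after K+ and Tl+ stimulus; positive B-score means potentiation of KCNQ2 with more thallium influx and brighter signal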
Target sequence (O88943 whole entry, looked up): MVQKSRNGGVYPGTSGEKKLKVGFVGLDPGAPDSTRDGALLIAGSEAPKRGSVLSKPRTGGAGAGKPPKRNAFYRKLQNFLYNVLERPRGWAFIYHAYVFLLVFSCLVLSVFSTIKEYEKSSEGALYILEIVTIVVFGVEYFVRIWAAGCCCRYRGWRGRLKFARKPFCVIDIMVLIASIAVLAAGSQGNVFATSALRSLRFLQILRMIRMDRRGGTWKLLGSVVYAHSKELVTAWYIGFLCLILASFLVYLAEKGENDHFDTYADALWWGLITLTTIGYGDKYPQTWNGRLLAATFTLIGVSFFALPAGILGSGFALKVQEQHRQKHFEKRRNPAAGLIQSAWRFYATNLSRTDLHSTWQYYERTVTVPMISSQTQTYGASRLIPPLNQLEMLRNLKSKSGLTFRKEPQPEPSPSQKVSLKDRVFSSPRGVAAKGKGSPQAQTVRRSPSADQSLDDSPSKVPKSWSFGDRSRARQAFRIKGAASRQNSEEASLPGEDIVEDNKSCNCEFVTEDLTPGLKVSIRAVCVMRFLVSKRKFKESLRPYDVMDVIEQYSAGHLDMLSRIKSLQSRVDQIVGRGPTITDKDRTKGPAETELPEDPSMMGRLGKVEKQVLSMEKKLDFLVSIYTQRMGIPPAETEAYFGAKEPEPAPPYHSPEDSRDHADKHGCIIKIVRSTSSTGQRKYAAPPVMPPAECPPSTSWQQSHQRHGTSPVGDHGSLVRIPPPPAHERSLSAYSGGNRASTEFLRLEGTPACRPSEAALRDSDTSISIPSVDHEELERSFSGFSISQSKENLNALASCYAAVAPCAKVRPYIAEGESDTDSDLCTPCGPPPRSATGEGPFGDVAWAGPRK
KCNQ2 inh – inhibitors of rat KCNQ2 potassium channel | O88943 | CHO-K1 KCNQ2, FluxOR thallium flux, 20 min; hits give low values | B-score at 10 µM | 310,000 compounds, 1.1% hits | AID 2156;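 active = fluorescence ratio B-score at most minus 3 library SDs, with starting brightness B-score within 2 library SDs, cut at about -5.5 in these data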
Kir21 conf inh – confirmation of mouse Kir2.1 potassium channel inhibitors. shares compounds with KCNQ2 pot. Kir2.1-expressing cells, FluxOR thallium flux fluorescence; hits give low values. Tl flux remaining, % of negative control (hits give low values), % at 10 µM. 2,300 compounds, 41% hits. AID 2032;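 active = Primary-screen hit whose thallium flux fell at least 3 control SD below untreated wells in both duplicates, with normal baseline fluorescence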;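 also: 0% = blank wells without stimulus and 100% = stimulated no-compound controls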
HEK293 ctr – alters thallium flux in parental HEK293 cells, Kir2.1 counter-screen; shares compounds with KCNQ2 pot; 2,300 compounds, 19% hits; FluxOR signal as % of negative control (100 = no effect), % at 10 µM; AID 2105; FluxOR thallium flux fluorescence; 0% = unstimulated blank wells;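 active = dye signal at least 3 control SD above or below untreated wells in both duplicates, raw fluorescence within 3, either direction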;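 also: percent is based on the flux ratio of peak minus minimum fluorescence over baseline F0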
CHO-K1 ctr – alters thallium flux in parental CHO-K1 cells, KCNQ2 counter-screen | shares compounds with KCNQ2 pot | FluxOR thallium flux fluorescence; zero = vehicle mean+3SD, 100% = vehicle-minus-blank window | 1,200 compounds, 43% hits | activity increase over 3SD of controls, % at 10 µM;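 active = signal rise of at least 3 SD above the untreated control mean, in both duplicate wells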;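 also: counter screen of KCNQ2 potentiator hits so any rise reflects channel-independent effects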
KCNQ1 pot spec – tests whether KCNQ2 potentiators also act on human KCNQ1. activation over 3SD threshold, % at 10 µM. shares compounds with KCNQ2 pot. 1,200 compounds, 28% hits. CHO KCNQ1 stable, FluxOR thallium flux fluorescence; beyond 3SD, as % of vehicle-control signal. AID 2283;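 active = fluorescence ratio rise of at least 3 SD of vehicle wells above their mean, in both replicate wells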;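 also: 0% = vehicle mean plus 3 SD and 100% = vehicle minus unstimulated blank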
KCNQ2 pot confirm – rat KCNQ2 channel potentiator confirmation; 1,200 compounds, 68% hits; shares compounds with KCNQ2 pot; potentiation, less the hit threshold, % at 10 µM; CHO-KCNQ2 cells, FluxOR thallium flux fluorescence;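 active = fluorescence ratio rising 3 SD or more over the vehicle control mean in both replicates, plus primary screen hit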;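 also: peak minus minimum thallium fluorescence divided by baseline after K/Tl stimulus; 0% = vehicle mean plus 3 SD and 100% = vehicle minus unstimulated blank difference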
Kir21 spec – tests whether KCNQ2 potentiators also affect mouse Kir2.1 | shares compounds with KCNQ2 pot | 1,200 compounds, 2% hits | activity over 3SD threshold, % at 10 µM | HEK293 Kir2.1, FluxOR thallium flux fluorescence | AID 2345;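 active = fluorescence ratio rise of at least 3 SD above the vehicle-control mean, seen in both replicates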;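 also: 0% = vehicle mean plus 3 SD and 100% = vehicle minus no-stimulus blank window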
KCNQ2 W236L pot – rat KCNQ2 W236L mutant potentiation by KCNQ2 potentiators. shares compounds with KCNQ2 pot. CHO KCNQ2-W236L, automated patch clamp current. current increase over 3SD of negative controls (%), hits give high values, % at 25 µM. 940 compounds, 10% hits. AID 2558;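 active = current increase at least 3 SD of the untreated controls above them in both duplicate recordings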
The depositor's hits bear a star; i = inactive; · = no result shown. Shown are actives, neighbours in structure and some others; about 1.6% of the full set was active somewhere.

SMILES | KCNQ2 pot | KCNQ2 inh | Kir21 conf inh | HEK293 ctr | others
CN(C)C(=O)c1ccc(NC(=O)COc2ccc([N+](=O)[O-])cc2)cc1 | · | i | · | ·
O=C(Nc1nnc(-c2ccc3c(c2)CCCC3)o1)c1ccccc1Cl | 9.42* | i | i | i | CHO-K1 ctr=-21.5;KCNQ1 pot spec=-15.3;KCNQ2 pot confirm=11.7*;Kir21 spec=-20.8;KCNQ2 W236L pot=i
O=C(Nc1ccc(Oc2cccc3ccccc23)cc1)c1ccco1 | 6.38* | i | i | i | CHO-K1 ctr=-7.0;KCNQ1 pot spec=-18.4;KCNQ2 pot confirm=-10.4;Kir21 spec=-37.1;KCNQ2 W236L pot=i
COc1ccc(-c2cc(C(=O)N3CCN(C(=O)c4ccccc4F)CC3)[nH]n2)cc1 | · | i | · | ·
Nc1ccccc1C(=O)NNC1=C(C(=O)C(F)(F)F)CCC1 | 6.81* | i | i | i | CHO-K1 ctr=17.7*;KCNQ1 pot spec=-14.1;KCNQ2 pot confirm=-0.3;Kir21 spec=-29.1;KCNQ2 W236L pot=i
O=C(O)c1cc([N+](=O)[O-])ccc1N1CCC(Cc2ccccc2)CC1 | 1.37 | i | · | ·
Cc1ccc(NC(=O)Cn2c([N+](=O)[O-])cnc2C)cc1Cl | · | i | · | ·
O=C(NC(=S)Nc1cccc(C(F)(F)F)c1)c1csnn1 | 17.5* | i | i | 442.0%* | CHO-K1 ctr=-17.5;KCNQ1 pot spec=-11.1;KCNQ2 pot confirm=80.4*;Kir21 spec=-16.9;KCNQ2 W236L pot=i
CN(C)CCNC(=S)Nc1ccc(Br)cc1 | · | i | · | ·
CC(C)(C)OC(=O)NCCc1nnc(SCc2ccccc2)o1 | · | i | 45.0%* | 77.0%*
O=[N+]([O-])c1ccc(Nc2ccc(Cl)cc2)nc1 | 13.6* | i | i | i | CHO-K1 ctr=-0.8;KCNQ1 pot spec=-21.2;KCNQ2 pot confirm=18.5*;Kir21 spec=-23.1;KCNQ2 W236L pot=i
Cc1ccc(S(=O)(=O)Nc2cc(Cl)c(O)cc2C)cc1 | · | i | · | ·
Cc1cc(NCCOCCO)n2ncc(-c3ccc(Cl)cc3)c2n1 | 6.16* | i | i | i | CHO-K1 ctr=2.2*;KCNQ1 pot spec=-11.4;KCNQ2 pot confirm=4.4*;Kir21 spec=-44.2;KCNQ2 W236L pot=i
CC(C)Cc1ccc(CN2CCCC(NC(=O)c3ccnn3C)C2)cc1 (stereo not given) | · | i | · | ·
Cc1cc(NCc2ccccn2)n2ncc(-c3ccc(Cl)cc3)c2n1 | 0.08 | i | · | ·
COc1ccc(C23CC4CC(CC(C(=O)O)(C4)C2)C3)c(F)c1 | 2 | i | · | ·
COc1ccc(Cl)cc1C(=O)Nn1cnnc1 | 0.16 | i | · | ·
CC(C)CCNC(=O)c1onc(CSc2nc3ccccc3[nH]2)c1C(=O)NCCC(C)C | · | i | · | ·
Oc1ccc(C2=NN(c3ccccc3)C(c3ccc(F)cc3)C2)cc1 (stereo not given) | 12.3* | i | i | i | CHO-K1 ctr=3.9*;KCNQ1 pot spec=-13.8;KCNQ2 pot confirm=-16.5;Kir21 spec=-25.4
CCC(=O)NCC(c1cccs1)N1CCOCC1 (stereo not given) | 0.5 | i | · | ·
Cc1nc(SCC(=O)N2CCCCC2)c2c(C)c(C)sc2n1 | 7.4* | i | i | i | CHO-K1 ctr=-10.0;KCNQ1 pot spec=99.5*;KCNQ2 pot confirm=40.6*;Kir21 spec=-34.9;KCNQ2 W236L pot=i
CCc1ccc(C(=O)NNC(=S)Nc2ccc(S(N)(=O)=O)cc2)s1 | 0.19 | i | · | ·
CC(C)OC(=O)C1Cc2ccccc2CN1S(=O)(=O)c1cccs1 (stereo not given) | · | i | · | ·
CC(C)CN(C(=O)CN1CCN(c2ccc([N+](=O)[O-])cc2)CC1)c1c(N)n(CC(C)C)c(=O)[nH]c1=O | · | i | · | ·
CCOC(=O)CC1C(=O)NCCN1S(=O)(=O)c1cccc(C(F)(F)F)c1 (stereo not given) | · | i | · | ·
CC(=O)Nc1ccc(NC(=O)c2ccc3c(c2)CCN3S(C)(=O)=O)cc1 | · | i | · | ·
COc1cc(F)ccc1S(=O)(=O)n1c(C)nc2ccccc21 | · | i | 52.5%* | i
CCOC(=O)CN1C(=O)/C(=C/c2c(F)cccc2Cl)Oc2ccccc21 | · | i | · | ·
CCCCCCNC(=O)Nc1ccccc1 | 5.86* | i | i | i | CHO-K1 ctr=-7.7;KCNQ1 pot spec=-11.4;KCNQ2 pot confirm=3.7*;Kir21 spec=-24.4;KCNQ2 W236L pot=i
CC(C)N(Cc1nccn1C)C(=O)CC1C(=O)NCCN1Cc1ccc(F)c(F)c1 (stereo not given) | · | i | · | ·

Source: PubChem BioAssay
